{"source": "PubChem BioAssay AID1159506", "about": "(National Center for Advancing Translational Sciences (NCATS), 2015)", "note": "Whole data set: some 59,000 sequences, median the read-out near -0.00055, cut for the lowest 2% near -2. This excerpt belongs to a sample that is enriched for the lowest values."}
{"experiment": "Identification of proteins required for the processing of the EWS-FLI1 nascent transcript;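 note: robust z of luciferase light less the median z of siRNAs with the same seed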", "conditions": "TC32 Ewing sarcoma NR0B1-luc vs CMV-luc (EWS-FLI1 target promoter against control promoter), 48 h; screened at 20 nM (by protocol)", "method_in_brief": "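TC32 Ewing sarcoma cells carrying NR0B1-promoter or CMV-promoter luciferase reporters were reverse-transfected with single siRNAs at 20 nM, three per gene genome-wide. Luminescence was read after 48 h and normalized to non-targeting controls.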"}
{"sequence": "UGAGAUUUGAUGAUUCUGC against OR7E24", "seed-corrected z-score": 0.344}
{"sequence": "UUCUCGUUGAUCUUUUUGG against CPXCR1", "seed-corrected z-score": -0.131}
{"sequence": "AUAGGGCACAUCUUGUAGG against CSDC2", "seed-corrected z-score": 0.0846}
{"sequence": "UGAAUUUCCGGUGCUUGCC against PDGFB", "seed-corrected z-score": -0.605}
{"sequence": "UAUCCGAUCACCACUCUCC against MYOM3", "seed-corrected z-score": -0.29}
{"sequence": "AAUGGGUCUACCUUGUUGG against PSMC5", "seed-corrected z-score": -1.78}
{"sequence": "AUGGUAGUAAUCGCGGGCG against HSPA12B", "seed-corrected z-score": -2.44}
{"sequence": "UGUAGUACGCUCUUGUUCU against GOLGA8EP", "seed-corrected z-score": -0.41}
{"sequence": "UUAGCUGCAUGAUACCAGG against FAM151B", "seed-corrected z-score": -2.3}
{"sequence": "AAAGAUAUCAGUGACGAAG against HIST1H2BA", "seed-corrected z-score": -0.152}
{"sequence": "UUCAGUUGUGAUAAGUUGC against TLR6", "seed-corrected z-score": -0.0452}
{"sequence": "AUAGAUGCGAUCUAUGAGC against TRE17", "seed-corrected z-score": 0.156}
{"sequence": "UCUGAUAGCAAUAACUUGG against PPCS", "seed-corrected z-score": -0.294}
{"sequence": "UGACUGACAACUUCUGGAU against PAK6", "seed-corrected z-score": -0.344}
{"sequence": "UGAAAUAUCUCCAGGAUCU against EFCAB12", "seed-corrected z-score": 0.249}
{"sequence": "CGCGUACUGACGGAAACAC against RPS29P3", "seed-corrected z-score": 0.649}
{"sequence": "UAUACUCGAAAUGUGGUUC against KIAA1586", "seed-corrected z-score": -0.337}
{"sequence": "UGACUUUAAGUUUUGGGCC against LINC00999", "seed-corrected z-score": 0.159}
{"sequence": "UACAGUACAAACAAGGCUG against CEBPA", "seed-corrected z-score": -0.377}
{"sequence": "UAUUAUUAAAGUGAGAUGG against SNCA", "seed-corrected z-score": 0.375}
{"sequence": "UUGUUAACCAAGACAACGC against SNAPIN", "seed-corrected z-score": 0.13}
{"sequence": "AAUUUGCUAAAUCGUAUUC against CLLU1", "seed-corrected z-score": -0.521}
{"sequence": "UCCUCGUUCAGCACCCUUC against DNAJB13", "seed-corrected z-score": -0.18}
{"sequence": "UCCAGUUGUACUUCUUGCC against GFOD1", "seed-corrected z-score": -3.99}
{"sequence": "UUUAGGAACCUUGACUAGC against GTF2F2", "seed-corrected z-score": 0.153}
{"sequence": "AAAGGAGUCAGAUUCAUGC against GPATCH2L", "seed-corrected z-score": 0.347}
{"sequence": "UGCAUUUGAAGACUCACUC against HMG20A", "seed-corrected z-score": 0.87}
{"sequence": "UCUAGGCUCAGGAAGUUCU against AP5S1", "seed-corrected z-score": -1.09}
{"sequence": "GUUGUGACCUGUCACGAUG against CTU1", "seed-corrected z-score": -1.99}
{"sequence": "UUUGUUAGUCAGGUAUUCC against CCDC121", "seed-corrected z-score": 2.03}
{"sequence": "UUCCUUCCUCGUUCAUUGC against KGFLP1", "seed-corrected z-score": -2.1}
{"sequence": "UGUAAUACCUGAAUCGGUG against PRKRA", "seed-corrected z-score": -0.234}
{"sequence": "UCACUGAUUCUAGAUGAUG against SPIN3", "seed-corrected z-score": -0.422}
{"sequence": "UCGCGGAUCUCCUUUGUGG against HMGN2P18", "seed-corrected z-score": -0.51}
{"sequence": "UUCCUUAACCCAUCUACAG against C2orf49", "seed-corrected z-score": 0.273}
{"sequence": "UCAGUUUACCUGAGAAGCC against C22orf39", "seed-corrected z-score": -0.529}
{"sequence": "AUCUUUAUCAUUGGGCAGG against SCAF1", "seed-corrected z-score": -0.941}
{"sequence": "UAUUUAUCUAGGCACUUCU against CENPT", "seed-corrected z-score": 0.523}
{"sequence": "AAUGUACAAGUGGUCAUUC against MAGED2", "seed-corrected z-score": -2.83}
{"sequence": "UAAACAGGCACGAAGCUUC against RPAIN", "seed-corrected z-score": -0.43}
{"sequence": "UAUCUUUUCCCAGUUGGAC against MSRB3", "seed-corrected z-score": -2.11}
{"sequence": "AAAUCCUCCAAACAUGUGC against ZNRF2", "seed-corrected z-score": -0.0777}
{"sequence": "AUUCUUAAUCUUUACAUCC against BRDTP1", "seed-corrected z-score": 0.809}
{"sequence": "UUUAGCUCUGGAACAAUGC against SLC38A1", "seed-corrected z-score": 0.0432}
{"sequence": "UAAUUCACUAACUUCAAGC against SLC37A3", "seed-corrected z-score": 0.139}
{"sequence": "UUGAUUCGCAACCAUAGCC against BTBD7", "seed-corrected z-score": -2.52}
{"sequence": "AAAUCAUAAACCAUCUUUG against OR2L2", "seed-corrected z-score": 1.05}
{"sequence": "UGGUGUAACUUCAACAUCG against ATP13A4", "seed-corrected z-score": -2.09}
{"sequence": "AAUAUGUCCAGCCCAGCUG against CLIC1", "seed-corrected z-score": -0.000686}
{"sequence": "UGAUGUUCAGCAUCUUCUC against UBTF", "seed-corrected z-score": -0.484}
{"sequence": "UGACUUGGCACAGUAUAUC against FAM83A", "seed-corrected z-score": -0.413}
{"sequence": "UUGCGGUAGACGAUGAUGC against ADAM8", "seed-corrected z-score": -1.99}
{"sequence": "UGCUGAACUAGGGAAGUGC against MAGIX", "seed-corrected z-score": -0.0881}
{"sequence": "UAUAGGCAAAGCUAUCUCC against RBM15B", "seed-corrected z-score": -0.465}
{"sequence": "UAAAAUGUCUGACUCCUUG against CDKN1A", "seed-corrected z-score": -0.147}
{"sequence": "UUAAUCGGCACAGCUGUUC against RSBN1", "seed-corrected z-score": -0.543}
{"sequence": "UGCUCUGUAAUCACGGGCU against WARSP1", "seed-corrected z-score": -1.94}
{"sequence": "AAUUAUUCGACUGACAUAG against RFC4", "seed-corrected z-score": -2.19}
{"sequence": "UUUGAUCUCAUCGGUGCCC against PIAS1", "seed-corrected z-score": -0.0672}
{"sequence": "UCAUAGAAGAGGUCUGUCU against PHF5A", "seed-corrected z-score": -2.2}
{"sequence": "UAUGCAUAAACGGUCUUCA against SH3BGR", "seed-corrected z-score": -0.25}
{"sequence": "UUCUCGAUGCGGUCCAUCC against RILPL1", "seed-corrected z-score": 1.36}
{"sequence": "UAAGAUAUGAACUCUGACG against ZNF234", "seed-corrected z-score": 0.548}
{"sequence": "UCCCGAAUAACCAUUGAGC against RFX3", "seed-corrected z-score": -0.206}
{"sequence": "UCCAGUAGCACCAUAGUUC against ZNF449", "seed-corrected z-score": -0.629}
{"sequence": "UCAUUGAAGUGCUUAGUGG against RASGRF1", "seed-corrected z-score": -0.277}
{"sequence": "UAUGUAACAGGAUCCUGCC against RFC1", "seed-corrected z-score": 0.0202}
